The results in this text go back to PubChem BioAssay (NCATS).

Values without a mark were called inactive. Results filed as inconclusive are left out. Activity calls are given as the source filed them. Unless noted, calls come from the whole dose curve; as a rule, active = well fitted curve in the direction sought with a large enough effect; inconclusive = small, poorly fitted or top-dose-only effect, or another doubt; inactive = no such curve, though single readings can be large; an effect the other way counts as inactive or inconclusive. Bounds are passed on as bounds.

Test [1] concerns the target Lysosomal acid glucosylceramidase (Homo sapiens) (UniProt P04062). The test can be described thus: Glucocerebrosidase-p2 (AID 348; in the data active = potency below about 10 µM; note: potency is the fitted concentration of half-maximal effect). The following applies: purified GBA, blue fluorogenic substrate, 40 min. In outline: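 Compounds titrated from 0.6 nM upwards against 0.2 nM enzyme in pH 5.9 citric acid/KH2PO4, taurocholate, tween-20; blue fluorogenic substrate 80 uM, 40 min room temperature, stopped and read Ex 365/Em 440 for AC50.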

Test [2] is described as follows: AP1 Signaling Pathway (AID 357; active = well fitted curve in either direction with a large enough effect, not every such curve was filed as active;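 note: ME-180 reporter cells stimulated with EGF at its EC50 level; % is set by controls: 0 for no effect and ±100 for the full control effect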). The conditions noted are these: ME-180 AP-1-bla reporter, EGF-induced, beta-lactamase ratio, 5 h; at 7.69 µM (top of the series) unless noted. Summed up: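 In this screen, ME-180 cells in Opti-MEM with 0.5% dialyzed FBS received EC50 EGF and compound titrations for 5 h. AP-1 reporter beta-lactamase was detected via CCF4 ratio, giving AC50 for positive and negative modulators.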

In test [3] the target is Cytochrome P450 1A2 (Homo sapiens) (UniProt P05177). As to the kind of experiment: p450-cyp1a2 (AID 410; calls by dose curve; note: potency is the fitted concentration of half-maximal effect). The conditions noted are these: recombinant CYP1A2, luciferin-ME demethylation, luminescence; series mostly up to 57 µM. In outline: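 20nM CYP1A2 with 100uM Luciferin-ME (at Km) in 100mM KPO4; compound preincubated 10 min, NADPH regeneration added, 60 min at room temperature. Luciferin quantified by luminescence after detection reagent; normalized to 57 uM furafylline.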

A short description of test [4]: NFAT Signaling Pathway (AID 444; active = well fitted curve in either direction with a large enough effect, not every such curve was filed as active;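 note: carbachol stimulus at about its EC50 of 1 µM final; % is set by controls: 0 for no effect and ±100 for the full control effect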). The following applies: Jurkat NFAT-bla M1, carbachol, beta-lactamase ratio, 5 h; at 7.69 µM (top of the series) unless noted. Summed up: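 Read-out: CCF4 FRET ratio (460 nm/530 nm) after 1 h RT dye loading, used for %activity and AC50 from titration series. Cells: Jurkat NFAT-β-lactamase/M1 line, treated with compound plus 1 uM carbachol for 5 h, 37 °C.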

A short description of test [5]: Stat Signaling Pathway (AID 446; active = well fitted curve in either direction with a large enough effect, not every such curve was filed as active;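 note: ME-180 cervical cancer cells given 40 pM IL-6 alongside compound; SIE-controlled beta-lactamase reporter measured as 460/530 nm FRET emission ratio; % is set by controls: 0 for no effect and ±100 for the full control effect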). The following applies: ME-180 SIE beta-lactamase reporter, IL-6 stimulated, 5 h; at 7.69 µM (top of the series) unless noted. Summed up: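 Screening format detects activators and inhibitors alike: ME-180 SIE-bla cells stimulated at 40 pM IL-6 for 5 hrs with compound, then dual-emission beta-lactamase read at 405 nm excitation.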
In test [6] the target is Glucocorticoid receptor (Homo sapiens) (UniProt P04150). As to the kind of experiment: GR-GFP Redistribution (AID 450;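 active = compounds whose dose series gives a full or clear partial fitted curve of increased nuclear translocation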; note: potency is the fitted concentration of half-maximal effect). The conditions noted are these: U2OS GR-GFP nuclear translocation, laser cytometry, 2 h.
For test [7] the target is unchanged. As to the kind of experiment: GR-EFC Redistribution (AID 451; calls by dose curve; note: potency is the fitted concentration of half-maximal effect). The conditions noted are these: CHO-K1 GR-EFC translocation, beta-gal luminescence, 2 h. Summed up:
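Translocation of GR-ED fusion to nuclear EA restores b-gal, read by luminescence after 1 h room-temperature detection. Engineered CHO-K1 biosensor cells, 1,000/well, exposed 2 h at 37 C to titrations up to 46 uM final.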

Test [8] deals with Mitogen-activated protein kinase 10 (Mus musculus) (UniProt Q61831). As to the kind of experiment: JNK3 AlphaScreen Assay (AID 530; active = well fitted curve in either direction with a large enough effect, not every such curve was filed as active;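 note: kinase came from lysate of stimulated human HepG2 cells; signal reports phosphorylation of biotinylated GST-cJun 1-79 at Ser73 with 10 µM ATP; % is set by controls: 0 for no effect and ±100 for the full control effect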). The following applies: JNK3 lysate, c-Jun phosphorylation; series mostly up to 57.1 µM. Summed up:
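Compound titrations were preincubated 15 minutes at room temperature with substrate, antibody and pre-activated JNK3-containing HepG2 lysate. Reactions were started with 10 uM ATP and stopped with EDTA-containing bead buffer for AlphaScreen detection.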
On the technique in general: In Alpha technology, singlet oxygen from a donor bead excites a nearby acceptor bead.

The target of test [9] is 3',5'-cyclic-AMP phosphodiesterase 4B (Homo sapiens) (UniProt Q07343). The test can be described thus: qHTS Assay for Inhibitors of PDE-IV (AID 607; active = well fitted activation curve with a large enough effect in the main read-out, with a control signal flat, not every such curve was filed as active; note: % of control where 0% means no effect). The conditions noted are these: HEK293 ACTOne CNG channel cells, membrane potential fluorescence; series mostly up to 22.9 µM. In outline:
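The readout is membrane depolarisation from a cAMP-sensing CNG channel, detected with a potential dye at ex 535/em 590. Cells were HEK293-derived (endogenous PDE-IV) at 1000 cells/well, titrated up to 22.9 uM final.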

The target in test [10] is Cytochrome P450 3A4 (Homo sapiens) (UniProt P08684). As to the kind of experiment: qHTS Assay for Inhibitors and Substrates of Cytochrome P450 3A4 (AID 884). Note: potency is the fitted concentration of half-maximal effect; nearly all actives have a fitted effect of over 50% in size. The conditions noted are these: recombinant CYP3A4, Luciferin-PPXE luminescence; series mostly up to 57.1 µM. Summed up: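 20 nM human CYP3A4 with 25 uM Luciferin-PPXE (at KM) in 200 mM KPO4, preincubated 10 min with compound; NADPH regeneration started a 60 min RT reaction. Luciferin detected by luminescence, normalized to 57 uM ketoconazole as full inhibition.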
A general note: qHTS replaces the single test concentration by a dilution series.

For test [11] the target is unchanged. The test can be described thus: qHTS Assay for Activators of Cytochrome P450 3A4 (AID 885). Note: nearly all actives have a fitted effect of over 65% in size. The following applies: recombinant CYP3A4, Luciferin-PPXE luminescence, 60 min; series mostly up to 57.1 µM. Summed up:
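Steps: enzyme/substrate mix dispensed; compound added, 10 min RT; NADPH regeneration solution added, 60 min RT; luciferin detection buffer stops reaction; 20 min later luminescence measured.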

Test [12] has as its target Cytochrome P450 2C19 (Homo sapiens) (UniProt P33261). As to the kind of experiment: qHTS Assay for Inhibitors and Substrates of Cytochrome P450 2C19 (AID 899). Note: potency is the fitted concentration of half-maximal effect; nearly all actives have a fitted effect of over 60% in size. The conditions noted are these: recombinant CYP2C19, luciferin-H EGE luminescence; series mostly up to 57.1 µM. Summed up: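 Reactions contain 5nM enzyme, 10uM Luciferin-H EGE (KM) and 50mM KPO4; compound preincubates 10 min at 37C, NADPH regeneration starts turnover for 60 min. Luminescence after detection reagent gives activity.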

In test [13] the target is Dual specificity protein kinase CLK4 (Homo sapiens) (UniProt Q9HAZ1). As to the kind of experiment: qHTS Assay for Inhibitors of CDC-like Kinase 4 (Kinase-Glo Assay) (AID 1770). Note: nearly all actives have a fitted effect of over 65% in size. Note: potency is the fitted concentration of half-maximal effect. The following applies: recombinant Clk4, Kinase-Glo ATP depletion luminescence; series mostly up to 66.7 µM. In outline: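 Substrate mix (RS peptide 100 uM, ATP 1 uM) dispensed, compound pinned in, then Clk4 added to 25 nM final. Incubated 4.5 h at RT; Kinase-Glo reagent added, luminescence read after 5 min.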

For test [14], the target named is Ubiquitin carboxyl-terminal hydrolase 1 (Homo sapiens) (UniProt O94782). As to the kind of experiment: Inhibitors of USP1/UAF1: Pilot qHTS (AID 504865).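 Note: rhodamine fluorescence freed from ubiquitin-rhodamine substrate followed over time; top concentration of the series differs between compounds; % is set by controls: 0 for no effect and ±100 for the full control effect; nearly all actives have a fitted effect of over 35% in size.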 The conditions noted are these: purified USP1/UAF1, Ub-rhodamine cleavage fluorescence; series mostly up to 54.9 µM. In outline:
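In 50mM HEPES pH 7.8 containing 0.5mM EDTA, 1mM TCEP, 0.1 mg/ml BSA and 0.01% Tween-20, 1nM USP1/UAF1 is exposed to compound for 15 min, then Ub-Rho (150nM final) is added and fluorescence is read over time.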

Test [15] can be described thus: Primary qHTS for small molecule stabilizers of the endoplasmic reticulum resident proteome: Secreted ER Calcium Modulated Protein (SERCaMP) assay (AID 1508630). Note: % is set by controls: 0 for no effect and ±100 for the full control effect. The following applies: SH-SY5Y GLuc-SERCaMP (Gaussia luciferase released on ER calcium loss) secretion, thapsigargin, luminescence; series mostly up to 38.4 µM. In outline: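 GLuc-SERCaMP-expressing SH-SY5Y cells, pretreated 16 h with compound, are challenged with thapsigargin to empty ER calcium stores; after 4 h, coelenterazine is added directly to the medium and luminescence is imaged.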

In test [16] the target is Dual specificity protein kinase CLK4 (Homo sapiens) (UniProt Q9HAZ1). As to the kind of experiment: qHTS Assay for Inhibitors of CDC-like Kinase 4 (ADP-FP Assay) (AID 1795). Note: nearly all actives have a fitted effect of over 60% in size. Note: potency is the fitted concentration of half-maximal effect. The conditions noted are these: Transcreener ADP fluorescence polarization; series mostly up to 50 µM. Summed up:
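Clk4 6.25 nM; RS peptide 100 uM; ATP 1 uM; 25 mM Tris pH 7.5, 10 mM MgCl2; 1 h reaction. ADP detected via antibody/orange tracer FP displacement; TG003 positive control.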

The nature of test [17]: qHTS Assay for Identification of Small Molecule Agonists for Hypoxia Response Element Signaling Pathway (AID 914; active = well fitted activation curve with a large enough effect in the signal ratio, with a control signal flat, not every such curve was filed as active; the % refers to the signal ratio; note: potency is the fitted concentration of half-maximal effect; for activation: % of control where 0% means no effect). The following applies: ME-180 (cervical carcinoma) HRE-bla reporter, beta-lactamase ratio, CoCl2, 17 h; activation: active compounds read high. Summed up: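 HRE-bla ME-180 cells with beta-lactamase reporter under hypoxia response element, compounds with EC50 CoCl2 for 17 hours at 37 C. CCF4 substrate, 460nm/530nm emission ratio gave %Activity; AC50 from titration series.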

In test [18] the target is Cytochrome P450 2C9 (Homo sapiens) (UniProt P11712). The test can be described thus: qHTS Assay for Inhibitors and Substrates of Cytochrome P450 2C9 (AID 883). Note: % is set by controls: 0 for no effect and ±100 for the full control effect; nearly all actives have a fitted effect of over 60% in size. The conditions noted are these: recombinant CYP2C9, luciferin-H luminescence, 60 min; series mostly up to 57.1 µM. Summed up:
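Turnover of Luciferin-H (100uM, KM) by 10nM human CYP2C9 was measured over 60 min at 37C with NADPH regeneration; inhibitors and some substrates reduce luminescence. Data normalized to sulphaphenazole 57uM.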

In test [19] the target is Dual specificity protein kinase CLK4 (Homo sapiens) (UniProt Q9HAZ1). As to the kind of experiment: qHTS Assay for Inhibitors of CDC-like Kinase 4 (ADP-Glo Assay) (AID 1771). Note: nearly all actives have a fitted effect of over 70% in size. Note: potency is the fitted concentration of half-maximal effect. The following applies: recombinant CLK4, ADP-Glo luminescence; series mostly up to 80 µM. Summed up: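 25 nM Clk4 with 100 uM RS repeat peptide and 1 uM ATP (final) in buffer with 2 mM MgCl2, 0.5 mM EGTA, 2.5 mM DTT, 0.01% Triton X-100; 1 h at room temperature; ADP-Glo luminescence for ADP formed.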

Ubiquitin carboxyl-terminal hydrolase 1 (Homo sapiens), sequence (O94782 whole entry, looked up): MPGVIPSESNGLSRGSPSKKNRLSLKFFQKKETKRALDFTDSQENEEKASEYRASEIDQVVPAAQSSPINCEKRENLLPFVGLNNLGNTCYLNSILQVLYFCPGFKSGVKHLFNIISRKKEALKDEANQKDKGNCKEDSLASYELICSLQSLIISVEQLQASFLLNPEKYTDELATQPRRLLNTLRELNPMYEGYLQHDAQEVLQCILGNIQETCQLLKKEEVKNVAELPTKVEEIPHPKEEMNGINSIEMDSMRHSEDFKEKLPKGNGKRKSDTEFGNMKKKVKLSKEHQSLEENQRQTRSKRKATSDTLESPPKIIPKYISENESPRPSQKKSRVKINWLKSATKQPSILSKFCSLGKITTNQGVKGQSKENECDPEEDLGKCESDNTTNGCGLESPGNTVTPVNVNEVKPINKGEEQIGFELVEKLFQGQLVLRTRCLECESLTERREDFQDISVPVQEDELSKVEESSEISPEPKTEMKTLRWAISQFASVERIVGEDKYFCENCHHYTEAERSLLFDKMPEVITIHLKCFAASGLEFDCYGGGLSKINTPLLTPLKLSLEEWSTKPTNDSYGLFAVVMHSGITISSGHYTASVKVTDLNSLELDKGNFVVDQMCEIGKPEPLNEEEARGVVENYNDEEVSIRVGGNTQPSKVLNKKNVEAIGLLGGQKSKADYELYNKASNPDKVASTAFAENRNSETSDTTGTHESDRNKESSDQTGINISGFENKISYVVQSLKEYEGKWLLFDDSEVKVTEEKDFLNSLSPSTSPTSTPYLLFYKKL
Lysosomal acid glucosylceramidase (Homo sapiens), sequence (P04062 whole entry, looked up): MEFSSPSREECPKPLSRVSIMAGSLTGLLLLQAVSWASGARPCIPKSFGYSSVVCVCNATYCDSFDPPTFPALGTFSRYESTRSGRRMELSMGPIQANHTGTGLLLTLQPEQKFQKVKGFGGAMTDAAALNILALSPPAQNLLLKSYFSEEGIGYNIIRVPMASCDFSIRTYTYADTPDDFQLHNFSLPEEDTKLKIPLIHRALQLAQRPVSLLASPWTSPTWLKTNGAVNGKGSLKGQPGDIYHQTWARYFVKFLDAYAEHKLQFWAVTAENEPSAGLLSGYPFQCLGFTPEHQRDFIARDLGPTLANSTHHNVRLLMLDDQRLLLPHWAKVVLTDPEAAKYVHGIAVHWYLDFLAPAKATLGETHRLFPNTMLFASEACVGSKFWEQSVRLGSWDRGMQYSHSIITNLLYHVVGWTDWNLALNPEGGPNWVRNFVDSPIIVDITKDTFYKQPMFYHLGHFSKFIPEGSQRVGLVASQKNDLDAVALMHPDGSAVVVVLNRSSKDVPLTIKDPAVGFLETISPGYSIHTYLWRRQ
3',5'-cyclic-AMP phosphodiesterase 4B (Homo sapiens), sequence (Q07343 whole entry, looked up): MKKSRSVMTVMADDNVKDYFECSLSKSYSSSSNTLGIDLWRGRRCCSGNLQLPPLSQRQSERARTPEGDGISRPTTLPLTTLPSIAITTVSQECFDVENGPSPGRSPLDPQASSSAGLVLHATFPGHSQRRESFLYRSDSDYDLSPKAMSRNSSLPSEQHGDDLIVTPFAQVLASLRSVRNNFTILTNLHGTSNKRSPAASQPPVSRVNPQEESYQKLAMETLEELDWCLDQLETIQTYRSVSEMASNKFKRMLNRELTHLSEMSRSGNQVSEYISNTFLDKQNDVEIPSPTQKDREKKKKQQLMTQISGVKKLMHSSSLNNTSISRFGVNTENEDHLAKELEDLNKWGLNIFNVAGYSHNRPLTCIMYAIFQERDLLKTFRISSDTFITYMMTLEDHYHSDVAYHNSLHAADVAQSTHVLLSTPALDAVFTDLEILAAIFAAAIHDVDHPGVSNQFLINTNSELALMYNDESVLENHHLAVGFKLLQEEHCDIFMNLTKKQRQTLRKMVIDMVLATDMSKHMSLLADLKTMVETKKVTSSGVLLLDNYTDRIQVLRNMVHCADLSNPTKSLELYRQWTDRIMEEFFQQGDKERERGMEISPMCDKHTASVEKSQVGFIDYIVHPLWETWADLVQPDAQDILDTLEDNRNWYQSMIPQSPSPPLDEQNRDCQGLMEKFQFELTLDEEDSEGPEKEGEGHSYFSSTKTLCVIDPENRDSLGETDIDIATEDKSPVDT
Cytochrome P450 1A2 (Homo sapiens), sequence (P05177 whole entry, looked up): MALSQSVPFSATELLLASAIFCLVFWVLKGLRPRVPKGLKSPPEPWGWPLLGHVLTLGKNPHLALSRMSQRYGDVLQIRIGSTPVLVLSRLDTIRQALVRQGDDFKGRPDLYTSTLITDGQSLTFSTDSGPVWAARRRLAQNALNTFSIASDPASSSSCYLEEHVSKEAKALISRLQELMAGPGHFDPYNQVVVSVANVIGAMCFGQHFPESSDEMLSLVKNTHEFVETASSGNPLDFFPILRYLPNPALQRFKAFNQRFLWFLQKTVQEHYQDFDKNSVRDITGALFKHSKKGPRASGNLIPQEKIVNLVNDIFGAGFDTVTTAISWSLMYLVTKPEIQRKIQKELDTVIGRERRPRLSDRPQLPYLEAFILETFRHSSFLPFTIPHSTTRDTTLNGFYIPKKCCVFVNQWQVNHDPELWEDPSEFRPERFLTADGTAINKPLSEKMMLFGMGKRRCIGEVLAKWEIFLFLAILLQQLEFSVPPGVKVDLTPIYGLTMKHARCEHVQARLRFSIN
Glucocorticoid receptor (Homo sapiens), sequence (P04150 whole entry, looked up): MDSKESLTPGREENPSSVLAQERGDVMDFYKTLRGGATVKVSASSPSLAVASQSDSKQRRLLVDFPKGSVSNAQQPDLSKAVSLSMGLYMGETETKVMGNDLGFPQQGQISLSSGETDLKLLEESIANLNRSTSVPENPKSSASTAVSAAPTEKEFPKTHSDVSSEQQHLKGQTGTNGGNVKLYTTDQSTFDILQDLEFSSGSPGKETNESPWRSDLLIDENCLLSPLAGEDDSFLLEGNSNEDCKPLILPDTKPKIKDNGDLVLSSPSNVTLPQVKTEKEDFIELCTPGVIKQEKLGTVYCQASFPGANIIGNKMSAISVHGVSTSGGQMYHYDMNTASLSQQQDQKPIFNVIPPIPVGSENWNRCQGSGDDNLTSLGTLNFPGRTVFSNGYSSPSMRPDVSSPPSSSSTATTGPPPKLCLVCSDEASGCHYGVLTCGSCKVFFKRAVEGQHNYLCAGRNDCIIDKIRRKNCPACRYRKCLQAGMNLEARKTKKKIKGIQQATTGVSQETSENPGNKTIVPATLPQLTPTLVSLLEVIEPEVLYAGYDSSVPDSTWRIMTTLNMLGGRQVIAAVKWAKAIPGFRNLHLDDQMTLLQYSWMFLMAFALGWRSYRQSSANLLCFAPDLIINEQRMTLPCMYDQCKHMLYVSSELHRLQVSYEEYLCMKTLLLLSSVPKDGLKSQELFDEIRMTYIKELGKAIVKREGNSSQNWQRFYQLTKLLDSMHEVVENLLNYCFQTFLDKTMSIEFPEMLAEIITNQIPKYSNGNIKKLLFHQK
Dual specificity protein kinase CLK4 (Homo sapiens), sequence (Q9HAZ1 whole entry, looked up): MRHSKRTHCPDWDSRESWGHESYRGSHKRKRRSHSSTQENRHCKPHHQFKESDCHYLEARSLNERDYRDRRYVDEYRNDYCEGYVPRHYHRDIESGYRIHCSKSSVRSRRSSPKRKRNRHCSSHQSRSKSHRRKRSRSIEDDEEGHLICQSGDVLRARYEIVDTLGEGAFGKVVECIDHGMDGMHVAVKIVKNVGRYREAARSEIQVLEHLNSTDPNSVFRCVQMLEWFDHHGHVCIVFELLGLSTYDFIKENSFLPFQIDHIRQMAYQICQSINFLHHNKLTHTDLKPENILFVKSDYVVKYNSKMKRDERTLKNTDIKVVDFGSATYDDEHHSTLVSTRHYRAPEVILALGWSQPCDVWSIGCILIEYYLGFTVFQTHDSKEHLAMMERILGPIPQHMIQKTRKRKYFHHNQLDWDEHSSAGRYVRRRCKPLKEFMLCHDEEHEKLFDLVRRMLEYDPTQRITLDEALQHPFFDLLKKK
Cytochrome P450 3A4 (Homo sapiens), sequence (P08684 whole entry, looked up): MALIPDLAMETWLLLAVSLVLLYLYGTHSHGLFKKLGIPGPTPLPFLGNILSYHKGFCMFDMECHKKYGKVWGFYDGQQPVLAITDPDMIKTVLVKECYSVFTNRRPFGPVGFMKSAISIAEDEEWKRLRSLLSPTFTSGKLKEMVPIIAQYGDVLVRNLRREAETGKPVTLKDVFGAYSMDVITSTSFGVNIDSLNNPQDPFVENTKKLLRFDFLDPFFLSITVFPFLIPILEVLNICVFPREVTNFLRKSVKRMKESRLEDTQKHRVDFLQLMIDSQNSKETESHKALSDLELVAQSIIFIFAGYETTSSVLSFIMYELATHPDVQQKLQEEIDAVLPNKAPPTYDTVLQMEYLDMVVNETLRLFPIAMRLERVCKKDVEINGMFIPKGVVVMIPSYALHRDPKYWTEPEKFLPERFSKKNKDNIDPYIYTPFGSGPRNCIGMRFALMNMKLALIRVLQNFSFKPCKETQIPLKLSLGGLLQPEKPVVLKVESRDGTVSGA
Cytochrome P450 2C19 (Homo sapiens), sequence (P33261 whole entry, looked up): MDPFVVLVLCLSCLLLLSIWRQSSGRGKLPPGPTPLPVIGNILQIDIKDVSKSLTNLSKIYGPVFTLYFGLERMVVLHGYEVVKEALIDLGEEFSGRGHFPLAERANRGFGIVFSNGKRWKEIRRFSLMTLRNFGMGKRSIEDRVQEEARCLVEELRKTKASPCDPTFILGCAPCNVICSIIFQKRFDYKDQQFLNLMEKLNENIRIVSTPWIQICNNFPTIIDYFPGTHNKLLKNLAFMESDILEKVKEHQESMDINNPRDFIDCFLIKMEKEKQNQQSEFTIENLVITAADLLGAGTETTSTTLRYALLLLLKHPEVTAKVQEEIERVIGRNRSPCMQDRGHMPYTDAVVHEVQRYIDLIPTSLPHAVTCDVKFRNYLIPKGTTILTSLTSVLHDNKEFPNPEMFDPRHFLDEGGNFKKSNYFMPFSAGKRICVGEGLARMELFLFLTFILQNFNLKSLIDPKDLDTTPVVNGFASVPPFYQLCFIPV

For the molecule `COc1ccc2[nH]cc(CCNc3ccnc(-c4ccoc4)n3)c2c1`, the Potency in test [1] is more than 11.4 µM; in test [3], 0.501 µM (active); in test [6] it was more than 46 µM; in test [7], more than 46 µM; in test [10] it was 3.16 µM (active); in test [12] it was 0.501 µM (active). Also, the Potency in test [13] was 14.1 µM (active). The activity change, negative = inhibition in test [2] is -23%; in test [4] it was -2.92%. Further, the activity, negative = inhibition in test [5] was -23.2%. Further, the Potency result in test [8], in test [9], in test [11] and in test [14] was “inactive” in each case. Also, the outcome in test [15] was inactive.

As for `c1ccc(CNc2ncnc3ccc(-c4ccc5c(c4)OCO5)cc23)cc1`, the Potency is more than 11.4 µM in test [1]; 0.2 µM (active) in test [3]; more than 46 µM in test [6]; more than 46 µM in test [7]; 2 µM (active) in test [10]; 3.16 µM (active) in [12]. Besides, the Potency in [13] is 0.158 µM (active); in [16], 0.0355 µM (active). The activity change, negative = inhibition in test [4] is -4.08%. Further, in test [5], the activity, negative = inhibition is -5.81%. Also, the Potency entry in [8], in test [11] and in test [14] was “inactive” in each case. Also, the outcome in test [15] was inactive.

Regarding `N#CCCn1c(=O)c(-c2ccc(F)cc2)nc2cnc(N3CCNCC3)nc21`, the Potency in test [1] is more than 11.4 µM; in test [6] it was more than 9.22 µM; in test [7], more than 46 µM; in [17] it was 3.16 µM (active). The Potency result in [8], in test [9], in [11], in test [13], in [16] and in test [14] was “inactive” in each case. Besides, in test [15], the result was inactive.

With `Cn1c(=O)c(-c2cccc(F)c2)nc2cncnc21`, the Potency in test [1] was more than 11.4 µM; in test [6], more than 9.22 µM; in test [7], more than 46 µM. Also, the activity change, negative = inhibition in test [2] was -15.2%; in [4] it was 8.36%. Further, the activity, negative = inhibition in [5] is -5.84%. Further, the Potency entry in test [8], in test [9], in test [11], in test [13], in test [16] and in test [14] was “inactive” throughout. Moreover, the activation in [17] was -8.58%. The result in [15] was inactive.

Turning to `CN(C)C(=O)c1ccc(-c2ccc3ncnc(NCc4ccccc4)c3c2)cc1`, the Potency is more than 11.4 µM in [1], 15.8 µM (active) in test [3], more than 46 µM in [6] and more than 46 µM in test [7]. Besides, the activity change, negative = inhibition in [4] was 13%. Besides, the activity, negative = inhibition in [5] was 7.31%. Besides, the Potency entry in test [8], in test [11], in test [13], in test [16] and in [14] was “inactive” each time. In addition, the outcome in test [15] was inactive.

Turning to `COc1ccccc1-c1cncnc1N(C)Cc1ccco1`, the Potency is more than 11.4 µM in test [1], more than 46 µM in test [6], more than 46 µM in test [7] and 1.26 µM (active) in [10]. Also, the activity change, negative = inhibition in test [2] was -9.6%. In addition, the activity, negative = inhibition in test [5] was 17%. Further, the Potency entry in [8], in [9], in test [11], in test [13] and in [16] was “inactive” throughout. In [15], the result was inactive.

In the case of `CN(Cc1ccco1)c1cc(-c2cccc(C#N)c2)ncn1`, the Potency in [1] is more than 11.4 µM; in test [3] it was 0.794 µM (active); in [6] it was more than 46 µM; in test [7] it was more than 46 µM; in test [19] it was 28.2 µM (active). The activity change, negative = inhibition in test [2] was -7.22%; in test [4] it was 11.4%; in test [18] it was 12.3% [at 2.29 µM]. Moreover, the activity, negative = inhibition in [5] is 8.43%. In addition, the Potency result in test [8], in [9] and in test [14] was “inactive” throughout. Further, in test [15], the result was inactive.

`Cn1c(=O)c(-c2ccc(Cl)cc2)nc2cnc(N3CCNCC3)nc21`: the results for the Potency in test [1], in test [6] and in [7] were more than 11.4 µM, more than 9.22 µM and more than 46 µM, respectively. Besides, the activity change, negative = inhibition in test [4] is 204% [activator] (active). In addition, the Potency result in test [8], in test [9], in test [11], in test [19], in test [16] and in [14] was “inactive” each time. In test [15], the outcome was inactive.
